Data on 14 sequences can be found in publication PMC4242493, “Sequence specificity incompletely defines the genome-wide occupancy of Myc”.

Chain of Myc;MaxL (P01106 16-454, chain 1 of 2): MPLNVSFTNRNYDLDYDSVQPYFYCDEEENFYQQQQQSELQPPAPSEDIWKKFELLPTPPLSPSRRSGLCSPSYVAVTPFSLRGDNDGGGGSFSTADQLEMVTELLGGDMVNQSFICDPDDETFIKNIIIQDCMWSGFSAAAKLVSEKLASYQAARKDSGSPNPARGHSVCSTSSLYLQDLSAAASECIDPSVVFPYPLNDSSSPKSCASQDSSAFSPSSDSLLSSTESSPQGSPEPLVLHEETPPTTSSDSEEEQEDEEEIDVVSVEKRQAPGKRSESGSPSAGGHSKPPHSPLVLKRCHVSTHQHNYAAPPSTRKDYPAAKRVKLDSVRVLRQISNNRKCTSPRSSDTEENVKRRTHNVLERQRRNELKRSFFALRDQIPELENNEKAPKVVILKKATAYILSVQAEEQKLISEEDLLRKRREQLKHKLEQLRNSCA
Chain of Myc;MaxL (P61244 whole entry, chain 2 of 2): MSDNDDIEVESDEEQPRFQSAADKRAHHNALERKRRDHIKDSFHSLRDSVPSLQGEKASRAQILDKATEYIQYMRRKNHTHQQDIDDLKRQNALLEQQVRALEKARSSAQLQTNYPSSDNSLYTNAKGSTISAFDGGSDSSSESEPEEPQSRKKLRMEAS

This test has as its target Myc;MaxL (Homo sapiens;Homo sapiens, UniProt P01106-1;P61244 1-439;1-160, |). Kind of test: universal protein-binding microarray (PBM); PBS-based mixture, 10 nM His-tagged protein dimer, 2% milk, 200 ng/uL BSA, 50 ng/uL salmon testes DNA, 0.02% TX-100; detection with Alexa 488 anti-His antibody;; high values mean tight binding.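 Also: fluorescence intensity normalized to that of the highest-ranked 8-mer.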 Conditions: protein: recombinant;recombinant; tags: C-terminal His-tag (pET21a);C-terminal His-tag (pET21a); copies: 1;1; dsDNA, one strand shown.
Regarding CCACGTGC, the binding signal is 0.978 normalized occupancy.
In the case of CACGTGTC it was 0.761 normalized occupancy; in that of ACACGTGT, 0.833 normalized occupancy; in that of ACACGTGG, 0.895 normalized occupancy.
In the case of ACCACGTG, the binding signal was determined as 0.875 normalized occupancy.
To CACGTGGG belongs 0.757 normalized occupancy; to CACGTGGC, 0.927 normalized occupancy.
In the case of AACACGTG it was 0.784 normalized occupancy; in that of CACGTGGA, 0.81 normalized occupancy.
To AGCACGTG belongs 0.947 normalized occupancy.
Take ACACGTGC: the binding signal worked out at 0.766 normalized occupancy.
As to CACGTGCC, the binding signal turned out to be 0.732 normalized occupancy.
To CACGTGCG belongs 0.798 normalized occupancy; to CCACGTGG, 0.959 normalized occupancy.
